The supplement of paper PMC6555819

Columns and labels:
Test in all cases: PBM binding z-score (relative to random genomic background probes); higher = stronger binding; sequences stand for … in GC…GCGATTGACAGCGTAGAATGAAGG
[1] = system: PPARg:RXRa DBDmut IVT, anti-RXR (DBD mutation: RXRa K156A/R161A, NR concentration 270 nM, RXRa partner concentration 90 nM)
How it was run: (§1)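 Regression normalization was applied to scanned fluorescence from custom Agilent 4×180K protein-binding microarrays. Before scanning, arrays were incubated 1 h with ligand-free nuclear receptor dimers, and binding was detected with antibodies against each partner (one per run). Binding z-scores use the random background probes as reference.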

[2] = system: PPARg:RXRa IVT, anti-PPARg (NR concentration 270 nM, RXRa partner concentration 90 nM)
How it was run: as §1

[3] = system: PPARg DBDmut:RXRa IVT, anti-PPARg (DBD mutation: PPARg1 K132A/R137A, NR concentration 270 nM, RXRa partner concentration 90 nM)
How it was run: as §1

[4] = system: PPARg DBDmut IVT, anti-PPARg (DBD mutation: PPARg1 K132A/R137A, NR concentration 270 nM)
How it was run: as §1

[5] = system: PPARg homodimer (NR concentration 180 nM)
How it was run: as §1

[6] = system: PXR:RXRa (NR concentration 270 nM, RXRa partner concentration 90 nM)
How it was run: as §1

[7] = system: PXR homodimer (NR concentration 270 nM)
How it was run: as §1

[8] = system: RARa:RXR (NR concentration 270 nM, RXRa partner concentration 90 nM)
How it was run: as §1

[9] = system: RARa homodimer (NR concentration 270 nM)
How it was run: as §1

[10] = system: RARb:RXRa (NR concentration 270 nM, RXRa partner concentration 90 nM)
How it was run: as §1

[11] = system: RARb homodimer (NR concentration 270 nM)
How it was run: as §1

[12] = system: RARg:RXRa (NR concentration 270 nM, RXRa partner concentration 90 nM)
How it was run: as §1

[13] = system: RARg homodimer (NR concentration 270 nM)
How it was run: as §1

[14] = system: RXRa DBDmut IVT, anti-RXR (DBD mutation: RXRa K156A/R161A, NR concentration 90 nM)
How it was run: as §1

[15] = system: RXRa homodimer (NR concentration 180 nM)
How it was run: as §1

[16] = system: THRa:RXRa (NR concentration 90 nM, RXRa partner concentration 90 nM)
How it was run: as §1

[17] = system: THRa homodimer (NR concentration 90 nM)
How it was run: as §1

[18] = system: VDR homodimer (NR concentration 270 nM)
How it was run: as §1

Row | Sequence | PBM binding z-score [1] | PBM binding z-score [2] | PBM binding z-score [3] | PBM binding z-score [4] | PBM binding z-score [5] | PBM binding z-score [6] | PBM binding z-score [7] | PBM binding z-score [8] | PBM binding z-score [9] | PBM binding z-score [10] | PBM binding z-score [11] | PBM binding z-score [12] | PBM binding z-score [13] | PBM binding z-score [14] | PBM binding z-score [15] | PBM binding z-score [16] | PBM binding z-score [17] | PBM binding z-score [18]
1 | TATAGTTGGTCACGGAGGTCACACACGACGGGTA | 1.03 | 4.52 | 1.35 | 2.08 | 2.56 | 4.66 | 1.06 | 4.48 | 1.98 | 4.09 | 4.58 | 4.81 | 4.72 | -0.131 | 5.16 | 3.9 | 2.69 | 2.85
2 | CCGTCTGGGGCAAGGTTACCATAACGCACAGCCA | 1.75 | 2.43 | -0.591 | -1.54 | 0.46 | 0.036 | -0.461 | 0.632 | 0.0974 | 1.72 | 1.05 | 1.06 | 1.13 | -0.58 | 0.988 | 1.15 | 0.197 | 0.0669
3 | CCCAGTAGGTTATGGGGCATTCAGGCAACGGTGA | 3.64 | 4.66 | -0.461 | -0.268 | 0.645 | -0.0768 | -0.414 | 0.112 | -0.0462 | 0.967 | 0.987 | 0.653 | 0.48 | -1.2 | 0.869 | 0.512 | -0.000965 | 0.0729
4 | CATACAGGGTCAACTAGGCCAGAGTAGGGACGGC | 2.92 | 4.23 | 1.17 | 0.243 | 2.2 | 3.61 | 0.451 | 4.7 | 0.953 | 4.66 | 3.62 | 5.7 | 5.42 | 2.74 | 6.54 | 3.74 | 1.5 | 2.36
5 | ATATCTAGGTAACCAAGTTCAGTGAATGCCGAAC | 6.87 | 6.81 | 1.28 | 1.43 | 1.06 | 2.01 | 1.85 | 0.933 | 0.953 | 1.39 | 1.55 | 0.963 | 0.923 | 0.824 | 0.83 | 1.58 | 0.613 | 2.63
6 | CCGACTGGGGCAAAGGTTACCATCCTCAGTACGA | 4.64 | 5.59 | -0.502 | -0.948 | 1.17 | 2.56 | -0.625 | 4.05 | -0.46 | 2.39 | 2.19 | 3.56 | 1.56 | -0.109 | 4.04 | 1.77 | -0.0864 | -0.138
7 | TCAGATAGGTAAACAGGTGAAAGTCCGTAAGTTA | 2.93 | 2.15 | 0.778 | 0.465 | 0.969 | 0.684 | 0.401 | 1.05 | 1.15 | 0.891 | 0.841 | 0.678 | 0.219 | 1.48 | 1.01 | 0.664 | 0.307 | 0.407
